# Assay results taken from PubChem BioAssay AID1851 (National Center for Advancing Translational Sciences (NCATS), 2009).
# About 2,600 (16%) of roughly 16,000 compounds were called active. Another 20% or so got no clear call; they are omitted. Only a sample is shown. Values without a mark were called inactive. The call rests on the fitted dose curve; in most records, active means well fitted curve in the direction sought with a large enough effect; inconclusive means small, poorly fitted or top-dose-only effect, or effect the other way; inactive means no such curve, though single readings can be large or run the other way.
# Target: Cytochrome P450 2D6 (Homo sapiens) (UniProt P10635)
# Experiment: Cytochrome panel assay with activity outcomes
# Settings: recombinant CYP, pro-luciferin dealkylation, luminescence, p450-cyp2d6; series mostly up to 57.1 µM
# On the % scale 0 is the no-effect control and ±100 the full control effect.
# Sequence of Cytochrome P450 2D6 (Homo sapiens) (P10635 whole entry, looked up): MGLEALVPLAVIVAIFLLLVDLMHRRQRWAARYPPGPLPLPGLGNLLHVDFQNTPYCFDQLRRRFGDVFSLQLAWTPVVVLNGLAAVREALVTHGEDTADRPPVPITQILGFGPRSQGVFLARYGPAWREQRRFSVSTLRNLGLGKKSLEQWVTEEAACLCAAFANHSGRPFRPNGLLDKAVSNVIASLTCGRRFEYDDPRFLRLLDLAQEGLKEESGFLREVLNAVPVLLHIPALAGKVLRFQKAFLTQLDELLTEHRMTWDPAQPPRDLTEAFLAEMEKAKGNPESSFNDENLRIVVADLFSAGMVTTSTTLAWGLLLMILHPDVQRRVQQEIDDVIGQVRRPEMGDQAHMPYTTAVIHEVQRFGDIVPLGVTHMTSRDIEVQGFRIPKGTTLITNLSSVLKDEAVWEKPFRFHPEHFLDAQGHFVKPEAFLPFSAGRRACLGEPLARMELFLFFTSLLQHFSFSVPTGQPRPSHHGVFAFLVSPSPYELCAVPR
Structure (SMILES),"activity, negative = inhibition",AC50
O=C(O)/C(=C\c1ccccc1)Cc1ccccc1,-3.61% [at 11.4 µM],
O=C(COc1ccc(/C=N/NC(=O)c2ccccc2)cc1)Nc1ccc([N+](=O)[O-])cc1,,inactive
CC(C)c1ccc(C2C(C#N)=C(N)N3C(=C2C#N)Sc2ccccc23)cc1 (stereo unspecified),,inactive
O=C(c1ccc(C(F)(F)F)cc1)c1c[nH]c(C(=O)NCCCn2ccnc2)c1,,2.51 µM (active)
COc1cccc([C@@H]2Oc3ccc(OC)cc3/C(=N/O[C@@H](C)CN3CCCc4nc(C)c(C)cc43)[C@@H]2O)c1,,3.98 µM (active)
Cc1ccc(-c2ccc(=O)n(CC(=O)NCCN(C)C)n2)cc1,,inactive
Cc1cc(C)c(C(N)=O)c(NC(=O)Nc2ccccc2)n1,,inactive
Cc1sc(NC(=O)C2C3CCC(O3)C2C(=O)O)c(C(=O)OC(C)C)c1-c1ccc(Cl)cc1 (stereo unspecified),,inactive
CS(=O)(=O)N1CCC2(CC1)CN(c1ncccn1)C2,,inactive
N=C(N)SCCc1ccncc1,-9.64% [at 11.4 µM],
CN1CCC(=C2c3ccccc3Sc3ccccc32)CC1,,3.98 µM (active)
Cc1cc(N=Cc2c(CO)cnc(C)c2O)c(N=Cc2c(CO)cnc(C)c2O)cc1C.[Zn],-15.5% [at 11.4 µM],
O=C1C=C(NCCc2cc(Br)c(O)c(Br)c2)C(=O)c2ncccc21,,1.58 µM (active)
COc1ccc(NS(=O)(=O)c2ccc(I)cc2)cc1N1CCN(C)CC1,,inactive
CO[C@@H]1COC(=O)[C@@H](CCSC)NC(=O)C/C=C\[C@@H](C)COC(=O)[C@H](C)NC(=O)C/C=C\[C@H]1C,6.23% [at 11.4 µM],
Cc1[nH]n(C(C)(C)C)c(=O)c1Sc1ccc(Cl)cc1,,inactive
Cn1c2c(c(=O)n(C)c1=O)[C@@H]1c3c(ccc4ccccc34)OC[C@@H]1CO2,,inactive
CCCS(=O)(=O)N1CCCC(C(=O)N2CCN(C(=O)OCC)CC2)C1 (stereo unspecified),,inactive
N#Cc1cccc(-c2nc(Nc3ccccc3)c3ccccc3n2)c1,,inactive
O=C(Nc1nnc(-c2ccc(Cl)cc2)o1)Nc1ccccc1Cl,,inactive
CCCCCCCCCCCCCCCC(=O)C(F)(F)F,,inactive
COc1ccc(-n2c(=O)c(-c3ccc(F)cc3)nc3cnc(N4CCOCC4)nc32)cc1,,inactive
C[C@@](N)(Cc1ccc(O)c(O)c1)C(=O)O,,inactive
CCCCn1c(SCc2c(C)noc2C)nc2cc(S(N)(=O)=O)ccc21,,inactive
CC(CO)(CO)Nc1ncnc2ccccc12,-4.58% [at 11.4 µM],
C[C@@H]1OC2C3=C(C(=O)[C@H]4O[C@@H]4[C@H]3O)[C@@H]1[C@H]1[C@H](C)OC=C3[C@H](O)[C@H]4O[C@H]4/C(=N\OCc4ccccc4)[C@@]321,3.22% [at 11.4 µM],

Structure (SMILES),"activity, negative = inhibition",AC50
CCOC(=O)C1=C(c2ccccc2)OC(N)=C(C#N)C1c1ccc(Cl)s1 (stereo unspecified),,inactive
Cc1ccc(C)c(S(=O)(=O)NC(CC(C)C)C(=O)O)c1 (stereo unspecified),,inactive
N#Cc1ccc(CN2CCC3(CC2)CCN(C(=O)c2ccncc2)CC3)cc1,,6.31 µM (active)
Cc1ccc(C(=O)N/C(=C/C=C/c2ccccc2)C(=O)NCc2ccco2)cc1,,inactive
CC(=O)NCCNc1nc(-c2ccc3c(c2)OCO3)nc2ccccc12,,12.6 µM (active)
Cc1cccc(NC(=O)C2(c3ccc([N+](=O)[O-])cc3)CCCC2)c1,,inactive
CNc1ncnc2ccc(-c3cccc(OC)c3)cc12,,15.8 µM (active)
CC(=O)Nc1c(I)c(C(=O)N[C@H]2[C@@H](O)[C@H](O)[C@H](CO)O[C@@H]2O)c(I)c(N(C)C(C)=O)c1I,6% [at 25.6 µM],
Cc1ccc(NC(=O)CCSc2nnc3ccccn23)cc1,,inactive
COCCn1c(=O)c(C)nc2cnc(Oc3ccc(OC)cc3)nc21,,inactive
CCC[C@@H]1C[C@@]1(CCC)C(NC(=O)c1ccccc1)c1cccc(Cl)c1 (stereo partly specified),,3.16 µM (active)
CN(C)C(=O)c1ccc(-c2cncnc2N2CCNCC2)cc1,,7.94 µM (active)
Clc1ccccc1-c1cc(NCc2cccnc2)ncn1,,inactive
O=C(/C=C/c1ccc(Cl)cc1)Nc1ccc(N2CCCCC2)cc1,,inactive
c1cncc(-c2cncnc2-n2ccnc2)c1,,inactive
Cc1nn(CC(=O)NCc2ccccc2)c(C)c1[N+](=O)[O-],,inactive
O=C(O)CCCC[C@H]1CCSS1,,inactive
CN(C)c1ncc2nc(-c3cccs3)c(=O)n(-c3ccccc3)c2n1,,inactive
CC(=O)OC[C@@H]1O[C@H](C/C=N\OCC[C@H]2C=C[C@H](OC(C)=O)[C@@H](COC(C)=O)O2)C=C[C@@H]1OC(C)=O,-6.46% [at 11.4 µM],
Cc1cc(C)c(C#N)c(SCC(=O)C(C)(C)C)n1,,inactive
c1ccc(-n2ncc3c2ncn2cnnc32)cc1,,inactive
Clc1ccc(SCc2cc(-c3ccccc3)no2)cc1,,inactive
CC(C)c1ccc(CNc2cc(N3CCCC3)ccc2[N+](=O)[O-])cc1,,inactive
CC1=C(CC(=O)O)c2cc(F)ccc2/C1=C\c1ccc(S(C)(=O)=O)cc1,,inactive
C[C@@]12CCC(=O)C=C1CC[C@@H]1[C@@H]2[C@H](O)C[C@]2(C)[C@@H]1CC[C@]2(O)C(=O)CO,2.89% [at 25.6 µM],
Cc1ccc2c(c1)NCC(C(=O)NC1CCCCC1)O2 (stereo unspecified),,inactive

Structure (SMILES),"activity, negative = inhibition",AC50
C/C(Cl)=C/CSc1nnc2n(N)c(=O)c3ccccc3n12,,inactive
COc1ccc([C@@H]2Sc3ccccc3N(CCN(C)C)C(=O)[C@@H]2OC(C)=O)cc1,,inactive
O=C(Oc1ccc2ccccc2c1Br)N1CCCCCC1,,inactive
CC(C)(C)C(=O)[C@H]1[C@H](c2ccccc2)[C@@]2(N=C(c3ccccc3)OC2=O)C2c3ccccc3C=NN21 (stereo partly specified),,inactive
CC1(C)CC(=O)C(C=NCCN2CCN(C(=S)Nc3ccc(F)cc3)CC2)=C(O)C1,,inactive
Cc1c(C(=O)O)oc2ccc(S(=O)(=O)NCc3ccc4c(c3)OCO4)cc12,,15.8 µM (active)
C=C1C(=O)O[C@@H]2[C@H]3O[C@]3(C)CCC=C(C)CC[C@@H]12,,inactive
CCC(=O)N1CCc2cc(S(=O)(=O)NC(C(=O)NCc3ccc(F)cc3)C(C)C)ccc21 (stereo unspecified),,inactive
Cc1ccccc1-c1ccc2ncnc(NCc3cccs3)c2c1,,10 µM (active)
CCCn1c(N)[n+](CC(=O)c2ccco2)c2ccccc21,,0.708 µM (active)
COCCn1c(=O)c(CCc2ccccc2)nc2cnc(OC)nc21,,inactive
COc1ccc([C@@H]2CC(=O)c3c(O)cc(O[C@H]4O[C@@H](CO[C@H]5O[C@@H](C)[C@@H](O)[C@@H](O)[C@@H]5O)[C@@H](O)[C@@H](O)[C@@H]4O)cc3O2)cc1O,,inactive
CC(C)CC(=O)N1CCN(Cc2cccc(F)c2)CC1,,8.91 µM (active)
Cc1cc(NS(=O)(=O)c2ccc(NC(=O)CN3C(=O)c4ccccc4C3=O)cc2)nc(C)n1,,inactive
CCCC[C@@H]1C[C@H]1C(NC(=O)c1cccs1)c1ccc(-c2ccccc2)cc1 (stereo partly specified),,inactive
O=C(Nc1cccc(OC(=O)c2cccnc2)c1)c1cccnc1,,inactive
CCNc1ncc2nc(-c3cc(F)cc(F)c3)c(=O)n(C[C@H]3CCCO3)c2n1,,0.158 µM (active)
OC(Cc1nc2ccccc2[nH]1)c1ccccc1Cl (stereo unspecified),,1.12 µM (active)
Cn1cc(-c2nc3cncnc3n(C3CC3)c2=O)c2ccccc21,,inactive
COc1ncc2ncc(=O)n(C)c2n1,,inactive
CCn1c(SCC(=O)c2ccc(OC)cc2)nnc1C1CC1,,14.1 µM (active)
COC(=O)c1c(C)[nH]c(O)c1C=Nc1ccc(C(C)C)cc1,,inactive
O=C1C=C(Nc2ccc(Cl)cc2)CC(c2ccc(Cl)cc2)C1 (stereo unspecified),,8.91 µM (active)
CCCCN(C)CCCNC(=O)c1ccc(N2CCCC2=O)cc1,,inactive
Cc1ccc(OC(=O)c2oc3ccc(F)cc3c2C)c(C)c1,,inactive
CC(Cc1ccccc1)N/C=C1\CC(=O)NC1=O (stereo unspecified),,inactive

Structure (SMILES),"activity, negative = inhibition",AC50
O=C(O)/C=C\C(=O)Nc1ccc2c(c1)-c1ccccc1C2,8.73% [at 11.4 µM],
O=C(O)c1cccnc1C(=O)O,,inactive
CCCC/C=C/C(NC(=O)c1ccc(C(F)(F)F)cc1)c1ccccc1 (stereo unspecified),,inactive
CCn1c(CCNC(=O)c2ccccc2Cl)n[nH]c1=S,,inactive
CCN(CC)C(=O)c1cc2cc([N+](=O)[O-])ccc2s1,,inactive
COc1cc([C@H](O)CO)ccc1O,,inactive
CNc1cnn(-c2ccccc2)c(=O)c1Cl,,inactive
COc1cc(CNC2CCCC2)cc(Cl)c1OCc1ccccc1Cl,,0.891 µM (active)
CC(C)(C)[Si](C)(C)c1c2c(nc3ccc(OCc4ccccc4)cc13)-c1cccc(=O)n1C2,,inactive
Cc1cccc2cc(=O)[nH]c(C)c12,,inactive
N[C@@H](C(=O)O)c1ccc(C(=O)O)cc1,,inactive
COc1ccc(C(=O)N2CCC3(CCCN(C(=O)Nc4cccc(F)c4)C3)CC2)cc1,,inactive
O=C(Nc1ccc(-c2cc3ccccc3oc2=O)c(Cl)c1)c1cccnc1,,inactive
O=C1CC(c2ccc(F)cc2)Cc2nc(NCC3CCCO3)ncc21 (stereo unspecified),,inactive
O=C(/C=C/c1cccc([N+](=O)[O-])c1)NCCN1CCOCC1,,inactive
COc1ccc(-c2nc3cnc(Nc4cccc(OC)c4)nc3n(CCC#N)c2=O)cc1,,inactive
CCC(=O)NNC(=O)CCC(=O)Nc1ccccc1,,inactive
CCCCN1C(=O)C(NC(=O)C2CC2)(C(F)(F)F)C2=C1CC(C)(C)CC2=O (stereo unspecified),,inactive
Cc1cc(C)nc(SCC(=O)Nc2ccccc2[N+](=O)[O-])n1,,inactive
CC(=NCCN1CCN(C(=S)Nc2ccccc2)CC1)C1=C(O)CC(C)(C)CC1=O,,inactive
Cn1c(=N)c(S(=O)(=O)c2ccc(F)cc2)cc2c(=O)n3ccccc3nc21,,3.16 µM (active)
Cc1cccc(C)c1NC(=O)CSc1nc(C)c(CC(=O)c2ccc(Br)cc2)c(C)c1C#N,,inactive
COc1ccc(NC(=O)CSc2nncn2C)c([N+](=O)[O-])c1,,inactive
